Reference: PubChem BioAssay (NCI)
The panel holds about 79,000 compounds, 15% with a hit somewhere; the sample as a whole holds those more often. Active and inactive are the calls of the source. Rule as the data show it: active = growth inhibition above about 70%; inactive = the rest.

Key:
[1] = NCI Yeast Anticancer Drug Screen. Data for the rad50 strain (AID 155);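 also: 0% = growth of vehicle-only cultures of the same strain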; settings: S. cerevisiae rad50 strain growth inhibition; at 50.0 µM; active compounds read high
Summary of the method: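 Cells are treated with compound, grown, and their growth is then scored against vehicle-only cultures of the same repair-deficient yeast strain.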

[2] = NCI Yeast Anticancer Drug Screen. Data for the mec2-1 strain (AID 157); settings: S. cerevisiae mec2-1 strain, at 50.0 µM, active compounds read high
Summary of the method: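 Cells of the genetically defined mec2-1 yeast strain are incubated with test compound. Inhibition of growth is calculated against vehicle-treated controls.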

[3] = NCI Yeast Anticancer Drug Screen. Data for the sgs1 mgt1 strain (AID 161);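 also: 0% = growth of cultures given vehicle only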; settings: S. cerevisiae sgs1 mgt1 strain, at 50.0 µM, active compounds read high
Summary of the method: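 Test agents were incubated with a DNA-repair-mutant yeast strain. Growth was then read and compared against vehicle-treated controls.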

[4] = NCI Yeast Anticancer Drug Screen. Data for the cln2 rad14 strain (AID 165);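 also: 0% = growth equal to vehicle treated cultures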; settings: S. cerevisiae cln2 rad14 strain, at 50.0 µM, active compounds read high
Summary of the method: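 The screen exposed genetically defined yeast (cln2 rad14) to test compounds and scored growth inhibition relative to vehicle-treated controls.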

[5] = NCI Yeast Anticancer Drug Screen. Data for the bub3 strain (AID 167); settings: S. cerevisiae bub3 mutant strain, at 50.0 µM, active compounds read high
Summary of the method: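 Part of a panel of yeast mutants defective in DNA damage repair or cell cycle regulation. Each strain is grown with compound, and inhibition is calculated relative to solvent-treated cultures.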

[6] = NCI Yeast Anticancer Drug Screen. Data for the mlh1 rad18 strain (AID 175); settings: S. cerevisiae mlh1 rad18 strain growth inhibition; at 50.0 µM; active compounds read high
Summary of the method: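 Compound-treated yeast growth, normalised to vehicle controls. Strain bears defined DNA repair mutations.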

Measured: growth inhibition

O=c1ccc2c(-c3ccccc3O)c3ccc(O)cc3oc-2c1
active: [1] 91.8% | [2] 78.4% | [3] 85% | [4] 86.9% | [5] 88.5% | [6] 95.5%

Cn1c(=O)oc2cc(C(=O)CSC(=S)N3CCCCCC3)ccc21
inactive: [1] -18.3% | [2] -33.1% | [3] -17.6% | [4] -14.8% | [5] -4.8% | [6] -7.6%

CC(=O)Nc1ccc2c(Br)ccc3c2c1CC3
inactive: [1] 0.8% | [2] -1.55% | [3] 4.3% | [4] 0.6% | [5] 6.6% | [6] -4.45%

COC(=O)c1ccc(OC(=O)Nc2ccc(C)cc2)cc1
inactive: [1] -7.15% | [2] -9.6% | [3] -8.45% | [4] -9.4% | [5] 13.6% | [6] -6.6%

O=C(NCc1cccnc1)Nc1cccc2c(NC(=O)NCc3cccnc3)cccc12
inactive: [1] -17.1% | [2] -6.3% | [3] 5.8% | [4] 14.5% | [5] -0.05% | [6] 13.9%

CC(C)(C)C(=O)Oc1ccc[nH]c1=O
inactive: [1] 23.4% | [2] -13.9% | [3] 2.35% | [4] -27.6% | [5] -13.7% | [6] -2.1%

COC(=O)CC1OCC=C2CN3CCC45C6=CC(=O)C(=O)C([N+](=O)[O-])=C6NC4C1C2CC35 (stereo unspecified)
inactive: [1] 0.8% | [2] -22.4% | [3] -15.4% | [4] 8.3% | [5] -4.8% | [6] -17.8%

O=C(CN1C(=O)c2ccccc2C1=O)NCC(=O)N(C(=O)NC1CCCCC1)C1CCCCC1
inactive: [1] 23.1% | [2] 2.3% | [3] 27.9% | [4] 11.8% | [5] -3.35% | [6] 5%

S=C1Cc2c([nH]c3ccccc23)-c2ccccc2N1
inactive: [1] -11.1% | [2] 26.6% | [3] -8.85% | [4] -3.9% | [5] 23.2% | [6] 2.45%

CC(=O)NC(C=O)C(O)C(O)C(O)CO (stereo unspecified)
inactive: [1] -29.4% | [2] -24.8% | [3] -11.1% | [4] -16.2% | [5] -7% | [6] 2.25%

CN1C(C(=O)O)CCC1C(=O)O (stereo unspecified)
inactive: [1] -1.2% | [2] 7.6% | [3] 6.55% | [4] -31.8% | [5] -0.4% | [6] 2%

CCc1n[nH]c(=O)n1/N=C/c1ccc(C)cc1
inactive: [1] -0.2% | [2] -3.3% | [3] -4.85% | [4] -0.3% | [5] 3.8% | [6] -2.25%

CC(=O)Nc1cccc(C)n1
inactive: [1] -17.8% | [2] -3.2% | [3] 1.6% | [4] -71.8% | [5] -0.95% | [6] 1.7%

COc1ccc(C(=O)Oc2ccccc2C)cc1
inactive: [1] 5.9% | [2] -26.4% | [3] -6.1% | [4] -11% | [5] -6.8% | [6] -1.95%

CCOC(=O)Cn1c(C)nc2nn(Cc3ccccc3)cc2c1=O
inactive: [1] -49.7% | [2] -56.1% | [3] -36.2% | [4] -1.35% | [5] -32.9% | [6] -30.8%

CCOC(=O)c1sc2c(c1OC(=O)c1ccccc1)c(=O)n(-c1ccccc1)c(=S)n2-c1ccccc1
inactive: [1] 21% | [2] 15.9% | [3] 30.1% | [4] 24.9% | [5] 29.2% | [6] 33.7%

COc1ccc(C(C#N)C(=O)C(=O)Nc2ccc(Cl)cc2C)cc1OC (stereo unspecified)
inactive: [1] -19.9% | [2] 17.9% | [3] 24.6% | [4] -14.2% | [5] 2.65% | [6] 16.9%

COC12C=CC(CC1)C1C(=O)C=CC(=O)C12 (stereo unspecified)
inactive: [1] -36.5% | [2] -31.4% | [3] -4.7% | [4] -39.3% | [5] -24.2% | [6] -21.4%

O=C1O[C@@H]2C3COC(O)[C@](O)(O3)[C@@H]2/C1=C\c1ccc(O)cc1 (stereo partly specified)
inactive: [1] 20.1% | [2] 10.4% | [3] 8.4% | [4] 5.25% | [5] 8.45% | [6] 9.4%

COC(CC1(OC)OC(=O)C=C1N)OC (stereo unspecified)
inactive: [1] -7.05% | [2] 20.1% | [3] -12.7% | [4] -28.3% | [5] 16.8% | [6] -3.05%

CCNS(=O)(=O)c1cc(C(=O)O)cc(C(=O)O)c1
inactive: [1] 6.9% | [2] -7.6% | [3] -4.95% | [4] -28.9% | [5] -5.55% | [6] 0.15%

CCc1cccc(CC)c1NC(=O)c1ccccc1Br
inactive: [1] 2.5% | [2] 1.85% | [3] 15.7% | [4] 16.3% | [5] -0.05% | [6] 21.2%

CCCCCCCC(=O)Oc1ccccc1
inactive: [1] 14.1% | [2] -10.5% | [3] -0.75% | [4] -10% | [5] -2.3% | [6] -1.2%

COC(=O)c1ccccc1N=NNc1ccc2c(=O)c3ccccc3[nH]c2c1
inactive: [1] 23.8% | [2] 1.7% | [3] 22.1% | [4] 34.5% | [5] 11.6% | [6] 66%

C[n+]1ccccc1C#N
inactive: [1] -17.2% | [2] -32.1% | [3] 0.55% | [4] 11.9% | [5] -43.4% | [6] -4.2%

C1CCCN(NC2=NCCO2)CC1
inactive: [1] 18.8% | [2] 4.8% | [3] 7.3% | [4] 5.95% | [5] 1.45% | [6] 25.9%

COC(=O)/C(C#N)=C/c1cccnc1
inactive: [1] -10.1% | [2] -7.65% | [3] 6% | [4] -61.1% | [5] -5.45% | [6] -15.7%

c1ccc2c3nnc(c2c1)SCCCSc1nnc(c2ccccc12)SCCCS3
inactive: [1] -9.3% | [2] -13.3% | [3] -2.5% | [4] 1.6% | [5] 1.8% | [6] -0.95%

COc1ccc(C(=O)NC(=S)Nc2cccc([N+](=O)[O-])c2)cc1
inactive: [1] -7.3% | [2] 29.9% | [3] 35.5% | [4] -21.6% | [5] 24.6% | [6] 27.7%

NC(=O)c1ccccc1NC(=O)C(=O)C(c1cnc2ccc([N+](=O)[O-])cc2n1)[N+](=O)[O-] (stereo unspecified)
inactive: [1] 9.7% | [2] -1.1% | [3] 19.6% | [4] 12.9% | [5] 5.85% | [6] 28.8%

COc1ccc(/C=C(/NC(=O)c2ccccc2)C(=O)O)c(OC)c1C
inactive: [1] 2.4% | [2] 0.45% | [3] 1.3% | [4] -66% | [5] -17.2% | [6] -7.65%

C=CCc1cccc(C2N(Cc3ccc(OC)cc3OC)CCCN2Cc2ccc(OC)cc2OC)c1O
inactive: [1] 26.6% | [2] 7% | [3] -0.75% | [4] 16.6% | [5] -2.05% | [6] 17.8%

O=[N+]([O-])c1ccc(N=Nc2c(O)c3ccccc3c3ccccc23)c([N+](=O)[O-])c1
inactive: [1] 46.6% | [2] 10.3% | [3] 27.9% | [4] 25.9% | [5] 6.1% | [6] 23.2%

O=C(O)Cc1nc(Cl)ccc1Cl
inactive: [1] 16.1% | [2] -7.2% | [3] -0.3% | [4] -15.2% | [5] -1.25% | [6] -1.1%

Cc1ccc(SCCCN(C)C)cc1
inactive: [1] 42% | [2] 17.6% | [3] 35.6% | [4] 15.2% | [5] 14.2% | [6] 16.3%

O=C(OC1CC2CCC1C2)c1cc([N+](=O)[O-])cc([N+](=O)[O-])c1 (stereo unspecified)
inactive: [1] 8.55% | [2] -1.4% | [3] -9% | [4] -20.4% | [5] -3.7% | [6] -3%

O=S(=O)(O)c1ccc[n+]([O-])c1
inactive: [1] 5.7% | [2] 15.4% | [3] -0.05% | [4] 39.5% | [5] 9.1% | [6] -8.2%

CCOc1ccc(C2=C/C(=C/c3cccs3)C(=O)O2)cc1
inactive: [1] 4.2% | [2] -7.2% | [3] -1.15% | [4] -25.6% | [5] 14.4% | [6] -5.9%

CCOC(=O)/C(C#N)=C/C=C1C=CN(C)C=C1
inactive: [1] 8.95% | [2] -4.4% | [3] -1.4% | [4] -30.9% | [5] 0.1% | [6] -10.1%

Cc1ccccc1S(=O)(=O)N1C(=O)c2ccccc2S1(=O)=O
inactive: [1] 12.8% | [2] -13.8% | [3] 5.35% | [4] 10.2% | [5] 5.15% | [6] -13.8%

COC(=O)C1C(C)C1c1ccc2c(c1)OCO2 (stereo unspecified)
inactive: [1] 2.65% | [2] 2.05% | [3] -0.7% | [4] -3.7% | [5] -0.7% | [6] -25.5%
